Reference: PubChem BioAssay (Tox21)
Records with an inconclusive call do not appear. A call without a number means that no potency is given here. The source holds several records for some structures; these can differ, active in one and inactive in another. Active and inactive are the calls of the source. The call rests on the fitted dose curve; in most records, active means well fitted cell-killing curve with a large enough effect in the repeat runs; inconclusive means weak or mixed curves, or effect the other way; inactive means no such curve, though single readings can be large or run the other way.

Test: qHTS assay to identify small molecule antagonists of the sonic hedgehog signaling (Shh) pathway - cell viability counter screen (AID 1259367); further: nearly all actives have a fitted effect of over 55% in size
Conditions: NIH/3T3 Gli1-Luc viability, CellTiter-Fluor, 24 h; series mostly up to 92.4 µM
From the text: National Center for Advancing Translational Sciences [NCATS]
NIH Chemical Genomics Center [NCGC]
U.S. Environmental Protection Agency [EPA]
National Institutes of Environmental Health Sciences [NIEHS]
National Toxicology Program [NTP]
U.S. Food and Drug Administration [FDA]
The sonic hedgehog (Shh) pathway is essential for normal embryonic development. Dysregulation of the Shh pathway can cause severe developmental defects in organs. Therefore chemicals that interfere with the pathway are potential developmental toxicants. A cell line designated 3T3Gli1-Luc (DMB/OARSA/CFSAN/FDA, Laurel, MD), a NIH/3T3 derived clone containing stably integrated Gli1-Luc reporter is used to detect chemical interference of the Shh pathway, by changes in the expression of the firefly Luc gene under the control of the Gli1 transcriptional response element. This cell line was used to screen Tox21 libraries for identifying and prioritizing the potential developmental toxicants that interfere Shh pathway. Conditioned medium-stimulated mode was used to screen for chemicals inhibiting Shh signaling. The cytotoxicity of the compounds was tested in parallel by measuring the cell viability using CellTiter-Fluor assay system (Promega, Madison, WI) in the same wells.
Tox21 Assay Protocol Summary:
3T3 Gli1-Luc cells were dispensed at 2,000 per well in 5uL of culture medium into white solid bottom 1536-well plates (Greiner Bio-One, Monroe, NC) using a Multidrop Combi (Thermo Scientific, Waltham, MA) dispenser. The assay plates were incubated at 37 C and 5% CO2 for 4hr, and then 23nL of compounds dissolved in DMSO and positive control were transferred using a Pintool station (Wako, San Diego, CA). The compound transfer was followed by the addition of 1ul conditioned medium or assay buffer using two separate tips of Flying Reagent Dispenser (FRD, Aurora Discovery, San Diego, CA). The assay plates were incubated at 37C and 5% CO2 for 24hr. For viability read, after 23hr of compound treatment, 1uL of CellTiter-Fluor reagent (Promega Corporation, Madison, WI) was added to each well of the assay plates using Flying Reagent Dispenser (FRD, Aurora Discovery, San Diego, CA) and incubated the assay plates at 37C for 1hr. The fluorescence signal was quantified using a ViewLux plate reader (Perkin Elmer, Shelton, CT).
Potency means the concentration at half of the fitted maximal effect.

| Compound | Potency |
| --- | --- |
| CCCCCCCCCl | inactive |
| COP(N)(=O)SC (stereo not given) | inactive |
| Cc1cccc([N+](=O)[O-])c1 | inactive |
| C[C@]12CC[C@H]3[C@@H](CC[C@@]45O[C@@H]4C(O)=C(C#N)C[C@]35C)[C@@H]1CC[C@@H]2O | inactive |
| Clc1ccccc1Cl | inactive |
| O=C1CCCN1 | inactive |
| Clc1cccc(Cl)c1Cl | inactive |
| Nc1ccc(Br)cc1 | inactive |
| CCC[CH2][Sn]([Cl])([Cl])[Cl] | inactive |
| c1ccc(OP(Oc2ccccc2)Oc2ccccc2)cc1 | inactive |
| CC(Br)C(=O)O (stereo not given) | inactive |
| CCNc1nc(NC(C)C)nc(SC)n1 | inactive |
| NCC(O)c1ccc(O)cc1 (stereo not given) | inactive |
| O=c1ccc(=O)[nH][nH]1 | inactive |
| CC(C)NC(=O)N1CC(=O)N(c2cc(Cl)cc(Cl)c2)C1=O | 54.5 µM (active) and inactive |
| CCOP(=S)(OCC)Oc1cnc2ccccc2n1 | inactive |
| O=[N+]([O-])c1ccc([As](=O)(O)O)cc1 | inactive |
| Oc1ccccc1Cl | inactive |
| CON(C)C(=O)Nc1ccc(Cl)c(Cl)c1 | inactive |
| CC(=O)C=C(C)C | inactive |

| Compound | Potency |
| --- | --- |
| CCNc1nc(NC(C)(C)C)nc(SC)n1 | inactive |
| C=C(C)CCl | inactive |
| CCCCOC(=O)c1ccccc1C(=O)OCCCC | inactive |
| Cc1[nH]c(=O)n(C(C)(C)C)c(=O)c1Cl | inactive |
| ClCCBr | inactive |
| CC(C)N1C(=O)c2ccccc2NS1(=O)=O | inactive |
| [O-][Cl+2]([O-])O | inactive |
| C=CCO | inactive |
| CCN(CC)CCO | inactive |
| CC(C)C1(C)N=C(c2nc3ccccc3cc2C(=O)O)NC1=O (stereo not given) | inactive |
| O=C(NC(=O)c1c(F)cccc1F)Nc1cc(Cl)c(OC(F)(F)C(F)C(F)(F)F)cc1Cl (stereo not given) | inactive |
| CCN(CC)c1ccccc1 | inactive |
| C#CC(C)(C)NC(=O)c1cc(Cl)cc(Cl)c1 | inactive |
| O=[N+]([O-])c1ccccc1 | inactive |
| COC(=O)NC(=S)Nc1ccccc1NC(=S)NC(=O)OC | inactive |
| CCOP(OCC)OCC | inactive |
| CC(C)(C)C(O)(CCc1ccc(Cl)cc1)Cn1cncn1 (stereo not given) | inactive |
| CCOC(=O)c1ccccc1C(=O)OCC | inactive |
| CC(C)OC(=O)Nc1cccc(Cl)c1 | inactive |
| O=S(=O)(c1ccc(Cl)cc1)c1cc(Cl)c(Cl)cc1Cl | inactive |
